# Reference: PubChem BioAssay (Tox21)
# Where “and” joins values, the source holds several entries; their conditions need not be identical. Equal values may be shown once. Inconclusive results are not listed. A call without a number means that no potency is given here. Where a structure was tested more than once in an assay, its records may differ in their call. Calls of active or inactive are those of the source. Calls follow the shape of the dose curve; as a rule, active = well fitted cell-killing curve with a large enough effect in the repeat runs; inconclusive = weak or mixed curves, or effect the other way; inactive = no such curve, though single readings can be large or run the other way.
# Assay: qHTS assay for identifying genotoxic compounds that show differential cytotoxicity against isogenic chicken DT40 cell lines with known DNA damage response pathways - Rev3 mutant cell line (AID 743014); also: nearly all actives have a fitted effect of over 55% in size
# Settings: chicken DT40 Rev3-/- viability, CellTiter-Glo, 40 h; series mostly up to 68.4 µM
# From the text: National Center for Advancing Translational Sciences [NCATS]
# NIH Chemical Genomics Center [NCGC]
# U.S. Environmental Protection Agency [EPA]
# National Institutes of Environmental Health Sciences [NIEHS]
# National Toxicology Program [NTP]
# U.S. Food and Drug Administration [FDA]
# DNA repair pathways play a critical role in cellular homeostasis by repairing DNA damage induced by endogenous processes and xenobiotics. Isogenic chicken DT40 cell lines deficient in different DNA repair pathways can be used to identify genotoxic compounds and aid in characterizing the nature of the DNA damage induced. Two DNA repair-deficient cell lines with disrupted genes, Rad54/Ku70 or Rev3, were used to screen the Tox21 10K compound library. Possible genotoxicity was based on the presence of a significant increase in cytotoxicity in one or more of the DNA repair-deficient cell lines compared to that observed in the parental DNA repair-proficient cell line. CellTiter Glo viability assay (Promega, Madison, WI) was used to measure cell viability in these cells after compound treatment. This assay includes the data from the Rev3 mutant cell line.
# Tox21 Assay Protocol Summary:
# 300 DT40 mutant cells in 5 uL/well were dispensed into white, solid-bottom 1536-well plates using a Multidrop Combi (ThermoFisher Scientific, Waltham, MA) dispenser. After the assay plates were incubated at 37 C/5% CO2 for approximately 0.5 hour, 23 nL of compounds dissolved in DMSO, positive controls or DMSO only was transferred into the assay plate by a pintool work station (Kalypsys, San Diego, CA). The assay plates were incubated at 37 C/5% CO2 for 40 hours. After 5 uL per well of CellTiter-Glo reagent was added into each well of the assay plates, the plates were incubated for 30 min at room temperature and the luminescence intensity of the plates was measured using a ViewLux (PerkinElmer, Shelton, CT) plate reader.
# Potency is read from the fitted curve at half-maximal effect.
row,SMILES,Potency
1,COC1=C(OC)C(=O)C(C/C=C(\C)CC/C=C(\C)CC/C=C(\C)CC/C=C(\C)CC/C=C(\C)CC/C=C(\C)CC/C=C(\C)CC/C=C(\C)CC/C=C(\C)CCC=C(C)C)=C(C)C1=O,inactive
2,C=CCc1cc(S(=O)(=O)c2ccc(O)c(CC=C)c2)ccc1O,68.6 µM (active)
3,O=C(O)CCCC/C=C(\c1ccccc1)c1cccnc1,inactive
4,C/C(=C(/CCO)SSCC1CCCO1)N(C=O)Cc1cnc(C)nc1N (stereo not given),23.7 µM (active)
5,S=C1NC=NC2N=CNC12 (stereo not given),48.6 µM (active)
6,COc1cc(/C=C/C(=O)CC(=O)/C=C/c2ccc(O)c(OC)c2)ccc1O,11.9 µM (active) and 12.3 µM (active)
7,O=P(O)(O)OP(=O)(O)OP(=O)(O)O,inactive
8,CCC(C)(C)c1ccc(CC(C)CN2C[C@@H](C)O[C@@H](C)C2)cc1 (stereo not given in full),0.668 µM (active)
9,C=CCN1C(=O)C(CC(C)C)NC1=S (stereo not given),inactive
10,CCCC(CCC)C(=O)OC1C[C@H]2CC[C@@H](C1)[N+]2(C)C (stereo not given in full),inactive and 13.3 µM (active)
11,CC1(C)CCC(NC(=O)[C@@H](N)CCC(=O)O)CC1,inactive
12,C[C@H](O)CN(C)C,inactive
13,CC[C@H]1OC(=O)[C@H](C)C(=O)[C@H](C)[C@@H](O[C@@H]2O[C@H](C)C[C@H](N(C)C)[C@H]2O)[C@](C)(OC)C[C@@H](C)C(=O)[C@H](C)[C@H]2N(CCCCn3cnc(-c4cccnc4)c3)C(=O)O[C@]12C,5.96 µM (active) and inactive
14,CC[C@H](C)C(=O)O[C@H]1CCC=C2C=C[C@H](C)[C@H](CC[C@@H]3C[C@@H](O)CC(=O)O3)[C@H]21,2.37 µM (active)
15,NC(=O)CC[C@@H]1NC(=O)[C@H](Cc2ccccc2)NC(=O)[C@H](Cc2ccc(O)cc2)NC(=O)[C@@H](N)CSSC[C@@H](C(=O)N2CCC[C@H]2C(=O)N[C@@H](CCCN=C(N)N)C(=O)NCC(N)=O)NC(=O)[C@H](CC(N)=O)NC1=O,inactive
16,CC[N+](CC)(CC)CCC(O)(c1ccccc1)C1CCCCC1 (stereo not given),inactive
17,O=c1[nH]c(=O)n([C@H]2C[C@H](O)[C@@H](CO)O2)cc1/C=C/Br,inactive
18,CN1CCN(CCCN2c3ccccc3Sc3ccc(Cl)cc32)CC1,7.5 µM (active)
19,O=C1OC(=O)c2cc(-c3ccc4c(c3)C(=O)OC4=O)ccc21,54.5 µM (active)
20,CN[C@H](CC(C)C)C(=O)N[C@H]1C(=O)N[C@@H](CC(N)=O)C(=O)N[C@H]2C(=O)N[C@H]3C(=O)N[C@H](C(=O)N[C@@H](C(=O)O)c4cc(O)cc(O)c4-c4cc3ccc4O)[C@H](O)c3ccc(c(Cl)c3)Oc3cc2cc(c3O[C@@H]2O[C@H](CO)[C@@H](O)[C@H](O)[C@H]2O[C@H]2C[C@](C)(N)C(O)[C@H](C)O2)Oc2ccc(cc2Cl)[C@H]1O (stereo not given in full),inactive

row,SMILES,Potency
1,Clc1nc(C(Cl)(Cl)Cl)c(Cl)c(Cl)c1Cl,19.3 µM (active)
2,O=C(O)/C=C/C(O)c1ccc(Cl)cc1 (stereo not given),inactive
3,O=C(O)[C@@H]1C[C@H](CP(=O)(O)O)CCN1,inactive
4,C[C@H](NCCc1ccc(O)cc1)[C@H](O)c1ccc(O)cc1,inactive
5,FC(F)(F)C(F)(F)C(F)(F)C(F)(F)C(F)(F)F,inactive
6,Cc1cc(F)ccc1-c1cc(N2CC[C@@H](O)[C@H]2CO)ncc1N(C)C(=O)C(C)(C)c1cc(C(F)(F)F)cc(C(F)(F)F)c1,8.5 µM (active)
7,CCc1cn([C@H]2C[C@H](O)[C@@H](CO)O2)c(=O)[nH]c1=O,inactive
8,NCC1CCC(C(=O)O)CC1 (stereo not given),inactive
9,c1ccc2cc3c4ccccc4c4ccccc4c3cc2c1,inactive
10,COc1cccc(-c2ccc(/C=C\CN3CCCCCC3)cc2Cl)c1,0.483 µM (active)
11,CO[C@H]1C[C@H](O[C@H]2[C@H](C)[C@@H](O[C@@H]3O[C@H](C)C[C@H](N(C)C)[C@H]3O)[C@@H](C)C[C@]3(CO3)C(=O)[C@H](C)[C@@H](O)[C@@H](C)[C@@H](C)OC(=O)[C@@H]2C)O[C@@H](C)[C@@H]1O,inactive
12,CCOc1ccc(NC(=S)Nc2ccc(OCC)cc2)cc1,inactive
13,CN(Cc1ccccc1)Cc1ccccc1,inactive
14,CC1CCCC(C)N1NC(=O)c1ccc(Cl)c(S(N)(=O)=O)c1 (stereo not given),inactive
15,CSCCC(N)C(=O)O (stereo not given),inactive
16,CC(C)=CCC/C(C)=C/CC/C(C)=C/CC/C=C(\C)CC/C=C(\C)CCC=C(C)C,inactive
17,OCC1(CO)COC(C(Cl)(Cl)Cl)OC1,inactive
18,NCC[C@H](O)C(=O)N[C@@H]1C[C@H](N)[C@@H](O[C@H]2O[C@H](CN)CC[C@H]2N)[C@H](O)[C@H]1O[C@H]1O[C@H](CO)[C@@H](O)[C@H](N)[C@H]1O,inactive
19,CC(C)c1ncc([N+](=O)[O-])n1C,inactive
20,C(=C\c1ccncc1)/c1ccccc1,inactive and 26.6 µM (active)
